DT40 TDP1 CPT: growth inhibition of DT40 Tdp1-/-;hTDP1 cells with camptothecin (screen for TDP1 inhibitors). chicken DT40 Tdp1-/-;hTDP1 cells + 20 nM CPT, ATP luminescence, 48 h. Potency, µM (highest dose often 46.2 µM), inactives show at the highest dose activity change, negative = growth inhibition, usual class: inhibitors. 12% of 420,000 active. AID 686979; note: potency is the fitted concentration of half-maximal effect; nearly all actives have a fitted effect of over 55% in size
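Cell growth measured by CellTiter-Glo luminescence after a minimum 48 h, 37 C compound exposure with 20 nM CPT in Tdp1-knockout DT40 cells stably expressing hTDP1, seeded 400/well; qHTS titration format.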
IL-1B inflam inh: blocks inflammasome-driven IL-1 beta release. THP-1 LPS/ATP IL-1B secretion, AlphaLISA, 16 h; active compounds read low. activity change, % at 57.5 µM. 4.7% of 360,000 active; in the data active = activity change below about -50%; inconclusive = mostly about -30% to -49%
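THP-1 cells pretreated 1 hr with compounds (up to 57.5 uM final), then stimulated with LPS (250 ng/mL final) plus ATP (1.25 mM final); secreted IL-1B measured by AlphaLISA after 16 hr, decreased signal indicating inhibition.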
HT1080 IDH1KD tx: kills HT-1080 cells with IDH1 knockdown; HT-1080 IDH1 knockdown viability, ATP luminescence, 48 h; Potency, µM (doses to about 46.1 µM), without a hit: at the top dose activity, negative = toxicity, usual class: cytotoxic; 2% of 360,000 active; AID 686971;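 note: potency is the fitted concentration of half-maximal effect; 0% = DMSO wells and -100% = cell-free medium wells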
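Knockdown cells (IDH1KD HT-1080) received compounds 2 h after plating at 750 cells/well and were kept 48 h at 37 °C in 5% FBS RPMI. A CellTiter-Glo luminescence read gave % activity for curve fitting.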
HT1080NT lethal: kills 2HG-producing HT-1080-NT fibrosarcoma cells | 1.6% of 360,000 active | HT-1080-NT fibrosarcoma viability, CellTiter-Glo ATP luminescence, 48 h | Potency, µM (doses to about 46.1 µM), inactives show at the highest dose activity, negative = less viability, actives largely listed as cytotoxic | AID 686970;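 note: NT is the 2HG producing partner of a matched IDH1 knockdown line; potency is the fitted concentration of half-maximal effect; 0% = DMSO-treated cells and -100% = media-only wells without cells; nearly all actives have a fitted effect of over 55% in size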
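Read-out is CellTiter-Glo luminescence after 10 minutes at room temperature, following 48 hours' compound treatment of HT-1080-NT cells (750 cells/well, RPMI, 5% FBS, 37 degrees C).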
TDP1 cell noCPT: qHTS for Inhibitors of human tyrosyl-DNA phosphodiesterase 1 (TDP1): qHTS in cells in absence of CPT | DT40 Tdp1-/- hTDP1 cells, no CPT, ATP luminescence, 48 h | Potency, µM (series often up to 46.2 µM), for the others: at the top dose activity change, negative = growth inhibition, hits mostly inhibitors | 15% of 420,000 active; note: potency is the fitted concentration of half-maximal effect; nearly all actives have a fitted effect of over 55% in size
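Growth kinetics read by CellTiter-Glo luminescence after ≥48 hr at 37 °C. Cells: DT40 Tdp1-/- stably carrying human TDP1, 400 per well, compound exposure in the absence of CPT (DMSO vehicle).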
An asterisk follows results filed as active; i = inactive; ? = inconclusive; . = not tested or not shown; [ ] = another dose, or the depositor's remark. In the library only some 19% were active in any assay of this set; here they are far more common. Unless noted, calls come from the whole dose curve; as a rule, active = well fitted curve in the direction sought with a large enough effect; inconclusive = small, poorly fitted or top-dose-only effect, or another doubt; inactive = no such curve, though single readings can be large; an effect the other way counts as inactive or inconclusive. Unless noted, % is set by controls: 0 for no effect and ±100 for the full control effect.

SMILES	DT40 TDP1 CPT	IL-1B inflam inh	HT1080 IDH1KD tx	HT1080NT lethal	TDP1 cell noCPT
COc1ccccc1N(C)S(=O)(=O)c1ccc(Cl)c(C(=O)NNC(=O)c2ccccc2O)c1	?	112	-1%	-4%	?
CSc1cccc(NC(=S)NC(=O)c2cccnc2)c1	-26%	13	1%	7%	-19%
CCOc1ccc2[nH]c3c(N4CCc5ccccc5C4)ncnc3c2c1	15µM*	.	10µM*	18µM*	16µM*
COc1ccc(C(C)(O)c2nc(-c3ccoc3)cs2)cc1 (stereo not drawn)	?	9	-15%	19%	?
COC(=O)c1ccc(NC(=O)c2cn(-c3ccccc3)nc2-c2ccncc2)cc1	?	0	-9%	-4%	?
Cn1nc(-c2ccc(Cl)cc2)c2cc(C(=O)N3CCN(c4ccccn4)CC3)sc21	5.8µM*	1	-2%	-9%	5.8µM*
COC(=O)c1c(NS(=O)(=O)Cc2ccccc2)sc2c1CCCC2	-10%	36	-3%	2%	-2%
COc1ccc(S(=O)(=O)N(C)C[C@H]2Oc3c(NC(=O)C4CC4)cccc3C(=O)N([C@H](C)CO)C[C@@H]2C)cc1	16µM*	15	-17%	0%	-15%
O=C(NNC(=O)c1ccccc1F)c1cccc(-n2cccc2)c1	-9%	-5	-2%	-4%	-11%
Cc1ccc(S(=O)(=O)N(CC(=O)Nc2ccc(F)cc2F)Cc2ccc(F)cc2)cc1	18µM*	.	.	.	21µM*
COCCCNC(=O)c1ccc(CSc2nc3cccnc3n2Cc2ccc(OC)cc2)cc1	23µM*	.	.	.	16µM*
Cc1ccc(N(Cc2ccco2)C(=O)c2ccc(N3CCCCC3)c([N+](=O)[O-])c2)cc1	21µM*	-22	?	-10%	5.8µM*
O=C(CSc1nnc(SCc2ccc(Cl)cc2)s1)N/N=C/c1c[nH]c2ccccc12	?	1	18µM*	?	?
CC[C@]12c3[nH]c4cc(-c5ccco5)ccc4c3CCN1C(=O)[C@@H](CC(=O)NCc1cccc(C(F)(F)F)c1)C[C@@H]2C(=O)N1CCN(C(=O)C2CC2)CC1	16µM*	0	?	-26%	?
Cc1cccc(-c2nn(-c3ccccc3)cc2CNCCO)c1	?	.	.	.	13µM*
Cc1cc(NC(=O)c2cnn3c(C(F)F)cc(C4CC4)nc23)no1	?	-5	-1%	0%	12µM*
O=C(Nc1ccc2c(c1)OCCO2)C(c1ccnc2ccccc12)N1CCC(Cc2ccccc2)CC1 (stereo not drawn)	?	3	-14%	-17%	18µM*
CC(NC(=S)Nc1ccc(Cl)cc1Cl)C(c1cccs1)N1CCCC1 (stereo not drawn)	?	-81*	-2%	-11%	?
Cc1ccc(N/C=C2/Sc3ccccc3NC2=O)cc1	-14%	13	6%	17%	2%
Cc1ccc(C(C)NC(=O)CSc2ccc(S(=O)(=O)N3CCOCC3)cn2)cc1C (stereo not drawn)	-26%	-13	-4%	-2%	?
CCOC(=O)c1sc(NC(=O)C2c3ccccc3Oc3ccccc32)c(C(=O)OCC)c1C	-15%	.	.	.	-15%
O=C(Cc1ccc(Br)cc1)NCc1ccccc1	2.9µM*	33	2.9µM*	8.2µM*	2.1µM*
CCCCNC(=O)C(NC(=O)Cc1cc(OC)cc(OC)c1)C(=O)c1ccccc1 (stereo not drawn)	?	-8	12%	8%	?
CCOc1ccc(S(=O)(=O)N2CCOCC2)cc1NC(=O)C1CSC2(C)CCC(=O)N12 (stereo not drawn)	-13%	8	12%	-1%	-30%
COc1ccc(N=C2O/C(=C/c3sc(=S)n(CC4CCCO4)c3O)N=C2C#N)cc1 (stereo not drawn)	?	-12	-20%	0%	29µM*
SMILES	DT40 TDP1 CPT	IL-1B inflam inh	HT1080 IDH1KD tx	HT1080NT lethal	TDP1 cell noCPT
CCOC(=O)CNC(c1ccccc1)c1cc(Br)ccc1NC(=O)CCN1CCOCC1 (stereo not drawn)	2.1µM*	?	-4%	-29%	0.82µM*
COc1ccc(OC)c(CN2CCCC(c3nc(-c4ccncc4)ncc3-c3ccccc3C)C2)c1 (stereo not drawn)	-1%	.	.	.	-1%
COc1ccc(N2Cc3cccc(C(=O)Nc4ccc(Cl)cc4)c3C2=O)cc1	8.2µM*	.	.	.	21µM*
COc1ccc(CN(C)[C@H]2C[C@H]3c4[nH]c5ccccc5c4CCN3C[C@H]2[C@H](C)O)cc1	?	-26	-12%	-13%	18µM*
CCc1nnc2c3ccccc3nc(Nc3ccc(F)c(Cl)c3)n12	18µM*	.	.	.	18µM*
CCC(CC)C(=O)NCCc1ccc(F)cc1	-20%	-2	12%	13%	-8%
Cc1nc2c(cc1N)nc(C)n2Cc1ccccc1	-11%	-12	-2%	-8%	-9%
COC(=O)C1CN(C(=O)C(C)Oc2ccc(C(C)C)cc2)c2ccccc2O1 (stereo not drawn)	-23%	40	1%	4%	?
COc1cccc(C(=O)NC(=S)Nn2cnnc2)c1OC	9%	25	26%	16%	-3%
O=C(COC(=O)Cc1ccc(Br)cc1)NCc1ccccc1	-22%	22	3%	3%	-18%
N#Cc1c(-c2ccccc2F)cc(C2CC2)nc1SCC(=O)c1cccs1	18µM*	i	1%	20%	18µM*
O=Cc1c[nH]c2ccc(NC(=O)OCc3ccccc3)cc12	?	?	-38%	-5%	?
O=C(NCC1CCCO1)c1nn2c(c1Cl)NC(c1ccc(F)cc1)CC2C(F)(F)F (stereo not drawn)	16µM*	-17	-5%	-8%	?
COc1ccccc1CNC(=O)c1ccc(CS(=O)(=O)c2ccc(C)cc2)o1	?	1	-2%	-8%	-29%
Cc1nc(SCC(=O)NCc2ccc3c(c2)OCO3)nc(C)c1C	-4%	11	16%	2%	3%
Cc1cccc2c(=O)cc(CSCC(=O)Nc3ccc(Cl)cc3)[nH]c12	-27%	.	.	.	-29%
CCCOc1ccc(C(=O)N2CCC(c3nc4ccccc4s3)CC2)cc1	-11%	.	.	.	?
Cc1ccn2c(=O)c(NC(=O)c3ccc4c(c3)OCO4)c(C)nc2c1	-7%	?	0%	3%	-24%
N#CCCn1cc(/C=N/O)c(-c2ccc(Cl)cc2)n1	-16%	-23	-25%	-2%	-6%
CCCCC(c1nc2ccccc2[nH]1)n1c(=O)c(-c2ccccc2)nc2cc(C)c(C)cc21 (stereo not drawn)	?	-14	-3%	0%	-12%
O=C1NC(=S)SC1=Cc1ccc(Cl)cc1	?	-26	?	-24%	21µM*

Bioassay records deposited in PubChem BioAssay by National Center for Advancing Translational Sciences (NCATS).
